Most compounds without a hit are left out; they make up all but 4% or so of the library.
TWEAK-Fn14 inh: inhibitors of TWEAK-Fn14 interaction signaling; TWEAK-stimulated Fn14 reporter cells, luciferase luminescence, 8 h; inhibition, % at 10 µM; 360,000 compounds, 2% hits; in the data active = inhibition above about 50%
TROY signal inh: blocks TROY-dependent signaling in reporter cells; Q293 LMP1-TROYcd NF-kB luciferase reporter, 4 h; inhibition, % at 10 µM; 360,000 compounds, 0.98% hits; AID 1347056;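 active = compounds whose plate-normalised and pattern-corrected inhibition of the luciferase reporter signal at the single screening dose is 50% or more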
KKLEB cytotox: CF airway cell cytotoxicity counter-screen. KKLEB CF airway cells viability, ATPlite luminescence, overnight; active compounds read low; cells stimulated with P. aeruginosa culture filtrate. activity change (cytotoxicity), % at 5 µM. 360,000 compounds, 0.36% hits;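 active = corrected activity change at or below -50% at 5 µM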
HIF-2a block: inhibitors of HIF-2a; 786-0 RCC cells HIF-2a reporter, luciferase luminescence, overnight; inhibition, % at 18.8 µM; 360,000 compounds, 0.72% hits;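 active = inhibition of the luminescence signal of 40% or more relative to plate controls, in a single-dose primary screen at 18.75 µM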
Peg3 promoter: reduces Peg3 promoter-driven luciferase expression in HeLa; HeLa PEG-Prom luciferase reporter, luminescence, overnight; inhibition, % at 20 µM; 360,000 compounds, 1.7% hits;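 active = inhibition of at least 50% at 20 µM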
CF NFkB block: inhibitors of cystic fibrosis induced NF-kB. KKLEB NF-kB-GFP reporter, PAF-induced, GFP fluorescence overnight. inhibition, % at 5 µM. 360,000 compounds, 0.86% hits;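 active = at least 50% inhibition at 5 µM, scaled per plate between neutral and stimulator controls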;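 also: PAF is a Pseudomonas aeruginosa culture filtrate used as stimulus; plate controls were PAF-stimulated DMSO wells for no effect and unstimulated DMSO wells for full effect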
An asterisk follows results filed as active; . = no result shown.

SMILES	TWEAK-Fn14 inh	TROY signal inh	KKLEB cytotox	HIF-2a block	Peg3 promoter	CF NFkB block
N#Cc1c(N)nc(SCC(=O)NC2CCCCC2)c(C#N)c1-c1ccc(Cl)cc1	12	1	6	-4	74*	-2
N#Cc1c2ccc(O)cc2n2ccccc12	56*	6	10	18	-64	71*
COc1ccccc1N1CCN(c2ncc(C(=O)N3CCN(c4cccc(Cl)c4)CC3)c3ccccc23)CC1	80*	-6	-14	9	31	2
O=C(CSc1nnc(-c2ccncc2)n1Cc1ccco1)Nc1nc(-c2ccccc2)cs1	28	9	-55*	2	22	43
Cn1cc(/C=C/c2cc[n+](C)cc2)c2cc(F)ccc21	-1	23	12	12	19	-79
N#CCCCc1cc2ccccc2cn1	-4	-17	8	-21	-36	3
CCN(CC)C(=O)c1cccc(-c2csc(C(O)c3cccc(Cl)c3)n2)c1 (centres undefined)	61*	45	-3	11	30	-6
CN1CCN(/N=C/c2ccc(N(C)c3ccccc3)cc2)CC1	2	-22	0	7	-33	-24
CCCCOc1ccc(C(=O)N/N=C/c2ccc(OCCN3CCCCC3)c(OC)c2)cc1	4	-26	-4	12	65*	-9
CN(CC(=O)Nc1ccc(Br)cc1)Cc1ccccc1	-31	-17	7	-114	-54	-22
CCc1ccc2[nH]c(=O)c(CN(CCN3CCCC3)C(=O)NC3CCCCC3)cc2c1	85*	.	9	-6	-9	-17
COc1cc(-c2nc(-c3ccccc3)c(-c3ccc(F)cc3)[nH]2)cc2c1OCO2	-3	-7	-11	9	9	-3
O=C(CCl)N1c2ccccc2SCC1c1ccccc1 (centres undefined)	8	11	10	27	68*	9
CC1(C(=O)Nc2ccc3c(c2)OCCO3)CCN1C(=O)c1ccccc1CCc1ccccc1 (centres undefined)	69*	35	-2	29	19	-19
Cc1nn(-c2ccc(Cl)cc2)c(Cl)c1/C=N/NC(=O)c1ccc(NS(=O)(=O)c2cccs2)cc1	24	11	-3	-90	-27	12
COc1cc(-c2cc(=O)c3ccc(O)cc3o2)cc(OC)c1OC	-15	-6	-12	-22	-2	23
NS(=O)(=O)c1ccc(CNC(=O)c2cc(S(=O)(=O)N3CCOCC3)c(Cl)cc2Cl)cc1	8	-7	-3	12	-9	-18
COc1cc(Cl)c(NC2=CC(=O)C(=O)c3ccccc32)c(OC)c1	25	20	-44	37	16	83*
CCc1ccc(CN(C)C(=O)c2cc(COc3cccc4cnccc34)on2)cc1	57*	39	-6	-12	9	20
C/C=C/COC(=O)c1[nH]c2c(c1C)C(=O)CC(c1ccc(N(C)C)cc1)C2 (centres undefined)	0	-1	-26	-49	-40	25
O=C(CSc1nc2ccccc2o1)Nc1nc(-c2ccccc2)cs1	84*	80*	4	-36	-102	-7
CC(Nc1c([N+](=O)[O-])c(=O)oc2ccccc12)C(Cl)c1ccccc1 (centres undefined)	50*	3	4	25	50*	-8
COc1cccc(CNc2nc3ccccc3n2C(C)C)c1O	8	-11	5	-2	-8	-5
COc1ccc(NS(=O)(=O)c2cc(NC(=O)c3cncc(Br)c3)ccc2OC)cc1	52*	32	-11	15	24	31
CC(=O)NC12CC3CC(C1)CC(C(=O)Nc1ccc(C)c(S(=O)(=O)N4CCCCCC4)c1)(C3)C2	6	9	7	22	14	3
CC(C)C(=O)N1CCC1(C)C(=O)Nc1ccc2[nH]ccc2c1 (centres undefined)	17	11	14	10	2	10
COc1cc2c(cc1N/C=C(\C#N)c1nc(-c3ccccc3)cs1)oc1ccccc12	-22	-27	-18	12	61*	1
Cc1ccc(S(=O)(=O)c2nc(S(C)(=O)=O)sc2N2CCC(C)CC2)cc1	36	18	-13	13	46	44
Cn1cc(CNCc2ccc(OC(F)(F)F)cc2)c(-c2ccc3c(c2)OCCO3)n1	29	20	-4	5	-88	3
